Most compounds without a hit are left out; they make up all but 6.9% or so of the library.
Beta cell apopt = blocks beta cell apoptosis | INS-1E cytokine-induced death, ATP luminescence, 48 h; percent of positive-control rescue, neutral wells zero | protection from apoptosis, % (no concentration beside the values) | 300,000 compounds, 0.8% hits;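 active = Every replicate reaches about 75%, or at least half do and their mean reaches it too, limit read from the data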;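 note: 0% = cytokine-treated negative control wells and 100% = positive control rescue; higher means more ATP so stronger rescue from cytokine killing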
SKKanGAS inh = inhibitors of SKKanGAS S. pyogenes growth in kanamycin (SK-promoter or general growth effect). BacTiter-Glo, 6 h. inhibition, % at 7.5 µM. 300,000 compounds, 1.3% hits;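 active = mean replicate score, as percent of positive control median, at least 50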;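 note: strain carries kanamycin resistance gene driven by streptokinase promoter and grows in 40 µg/ml kanamycin; loss of luminescence reflects streptokinase promoter inhibition or plain growth inhibition; 0% = median of DMSO wells and 100% = positive control at its reference dose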
CSC inhib = blocks cancer stem cells; 300,000 compounds, 1.1% hits; inhibition, % at 7.5 µM; cancer stem cell-like cells viability, luminescence; AID 2717; in the data active = inhibition above about 75%; tested in HMLE shEcad cells
GRIN3A LBD mod = modulators (binders) of human NR3A ligand-binding domain. NR3A LBD differential scanning fluorimetry, Tm shift; 0% = protein alone, 100% = glycine-bound protein. Tm shift relative to glycine control, % at 25 µM. 340,000 compounds, 2.5% hits. AID 1259313;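 active = melting temperature shift of at least 10% of the positive control shift, at one fixed dose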
Mdm2 MdmX PPI = human Mdm2/MdmX binding inhibition. SaOS-2 split-luciferase Mdm2/MdmX complementation, luminescence. inhibition, % at 8 µM. 330,000 compounds, 3% hits. AID 485346;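 active = inhibition of at least 50% at 8 µM in the primary screen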
Target sequence (O15151 whole entry, looked up): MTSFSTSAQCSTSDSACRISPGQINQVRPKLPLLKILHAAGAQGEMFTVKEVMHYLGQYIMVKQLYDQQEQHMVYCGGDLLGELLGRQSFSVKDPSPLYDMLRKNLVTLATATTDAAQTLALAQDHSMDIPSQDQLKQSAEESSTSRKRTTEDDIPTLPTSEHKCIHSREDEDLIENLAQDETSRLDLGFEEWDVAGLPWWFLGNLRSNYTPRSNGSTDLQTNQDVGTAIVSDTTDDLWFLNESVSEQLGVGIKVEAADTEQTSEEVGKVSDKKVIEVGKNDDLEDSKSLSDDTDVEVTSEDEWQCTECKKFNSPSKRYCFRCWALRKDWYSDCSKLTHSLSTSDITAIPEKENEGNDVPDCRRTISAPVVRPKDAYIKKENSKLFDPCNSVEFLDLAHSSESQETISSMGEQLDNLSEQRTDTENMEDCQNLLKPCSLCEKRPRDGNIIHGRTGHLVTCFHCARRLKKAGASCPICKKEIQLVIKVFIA
Target sequence (Q00987 whole entry, looked up): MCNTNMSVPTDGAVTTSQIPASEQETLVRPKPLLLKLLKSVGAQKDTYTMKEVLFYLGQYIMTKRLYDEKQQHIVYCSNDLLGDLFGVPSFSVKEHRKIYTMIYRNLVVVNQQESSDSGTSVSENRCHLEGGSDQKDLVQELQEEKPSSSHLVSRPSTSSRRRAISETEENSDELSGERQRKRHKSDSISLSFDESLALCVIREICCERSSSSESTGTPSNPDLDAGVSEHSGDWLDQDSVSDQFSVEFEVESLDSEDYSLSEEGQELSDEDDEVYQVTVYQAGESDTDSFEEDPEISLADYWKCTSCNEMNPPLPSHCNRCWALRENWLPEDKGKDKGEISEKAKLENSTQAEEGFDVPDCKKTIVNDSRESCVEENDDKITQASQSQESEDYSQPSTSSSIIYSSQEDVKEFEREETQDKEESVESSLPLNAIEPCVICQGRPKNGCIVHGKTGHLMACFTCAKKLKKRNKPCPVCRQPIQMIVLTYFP
MPTP inh = blocks calcium-induced mitochondrial swelling; 360,000 compounds, 1.4% hits; inhibition, % at 10 µM; isolated mouse mitochondria, Ca2+ swelling absorbance, 30 min;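 active = inhibition of 50% or more, scaled per plate between neutral and stimulator controls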;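 note: 0% = DMSO wells given calcium and 100% = 1 mM EGTA wells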
* marks the source's active call; other numbers are inactive results; ? = inconclusive; nt = no result shown.

SMILES	Beta cell apopt	SKKanGAS inh	CSC inhib	GRIN3A LBD mod	Mdm2 MdmX PPI	MPTP inh
COc1ccc(S(=O)(=O)Nc2ccc3c(c2)OCCO3)cc1Cl	6	-1	-6	-50	18	-1
CCCCNC(=O)c1c(CSc2ccccc2)noc1C(=O)NCc1ccccc1	-2	36	-15	-8	-22	1
O=C(c1ccc2c(=O)n(C3CCCC3)c(=S)[nH]c2c1)N1CCN(C2CCCCC2)CC1	-6	-12	-4	-4	27	1
Cc1cccc(N2CCN(CC(=O)Nc3ccccc3[N+](=O)[O-])CC2)c1C	-9	11	4	15*	9	2
Cc1nnc(NC(=O)CSc2ncnc3scc(-c4ccccc4)c23)s1	-1	0	40	1	12	6
CCc1nc(N2CCCCC2C(=O)O)c2oc3ccccc3c2n1 (stereo not drawn)	-18	-6	-9	-1	-15	1
C/C(=N\Nc1nc2ccc(Cl)cc2o1)c1ccccc1	4	68*	4	4	8	2
CCCOc1cccc(C(=O)NCCNC(=O)c2ccco2)c1	nt	-2	-9	0	12	0
O=C(Cn1cc(/C=N/NC(=O)c2ccccc2Br)c2ccccc21)Nc1ccc(F)cc1	1	9	-5	10*	12	8
COc1ccc(C(=O)/C=C2/C(=O)Nc3ccccc32)cc1	2	2	?	3	43	1
O=C(Cn1cc(COc2ccc3ccc(=O)oc3c2)nn1)c1ccc(O)cc1	nt	nt	nt	46*	nt	-1
CN1CCN(c2nc(C#N)cc(-c3ccccc3)n2)CC1	-5	1	-17	11*	21	1
COc1ccc(NC(=O)c2[nH]c(C)c(C(C)=O)c2C)cc1S(=O)(=O)Nc1ccc(Br)cc1	3	30	10	11*	49	10
CCOc1ccc(C2=Nn3c(nnc3-c3ccccc3)SC2)cc1Cl	0	-5	11	0	17	2
CN(CC(=O)Nc1cccc(F)c1)C(=O)c1cccc2ccccc12	-5	nt	nt	-2	1	0
Cc1cccc(CCNc2nc3ccccc3n3nnnc23)c1	5	10	4	0	0	0
Cc1ccc(N(CC(=O)NC2CCCCC2)C(=O)CCCC(=O)Nc2ccccn2)cc1	0	-1	nt	-2	4	-2
O=C(Cc1ccccn1)c1ccncc1	nt	nt	nt	-1	nt	-1
CCCc1nn(C)c(C(=O)Nc2cccc(CC)c2)c1Cl	0	-6	-7	12*	-47	3
Cc1cc2n(n1)C(c1c[nH]c3ccccc13)Nc1ccccc1-2 (stereo not drawn)	2	63*	66	32*	20	6
C=C(C)CNC(=S)N/N=C/c1ccco1	-11	-5	-9	-1	7	0
O=C(/C=C/c1ccc(S(=O)(=O)N2CCOCC2)cc1)Nc1cc(F)ccc1F	0	nt	nt	32*	-9	2
O=C(Nc1ccc(Br)cc1F)c1ccc2c(c1)N(Cc1ccccc1)C(=O)CS2=O (stereo not drawn)	-1	2	8	14*	16	0
CNC(=O)c1ccccc1Sc1cccc2cccc(C(=O)O)c12	-4	7	-11	1	16	-1
COc1cc(C2c3c([nH]c(=O)[nH]c3=O)Nc3ccc4ccccc4c32)cc(OC)c1OC (stereo not drawn)	-9	-20	nt	30*	27	0
SMILES	Beta cell apopt	SKKanGAS inh	CSC inhib	GRIN3A LBD mod	Mdm2 MdmX PPI	MPTP inh
CCC1=NN(C(=O)c2ccccc2O)C(O)(c2ccccc2)C1 (stereo not drawn)	87*	54*	79*	-7	41	4
CCC(=O)N1c2ccccc2NC2=C(C(=O)CC(c3ccco3)C2)C1c1ccco1 (stereo not drawn)	nt	6	-9	0	5	0
O=C(c1cccc(Cl)c1)N1CCN(CCCc2ccccc2)CC1	-11	1	-10	0	0	-1
N/N=C1\CCCc2c1[nH]c1ccc([N+](=O)[O-])cc21	1	41	-6	1	12	7
Cc1ccc(-n2c3nc(=O)[nH]c(=O)c-3cc3cc([N+](=O)[O-])ccc32)cc1C	14	-7	84*	0	40	4
Cc1ccc(C)c(Nc2nc3c(S(=O)(=O)c4ccccc4)nnn3c3ccccc23)c1	12	28	7	0	37	48
Cc1ccc(NC(=O)C(OC(=O)c2ccccc2Cl)c2ccccc2)cc1Cl (stereo not drawn)	6	4	-1	19*	-1	10
COC(=O)c1cccc(C23CC4(C2)[C@H](CN(Cc2cccnc2)[C@@H]4c2ccccc2)C3c2ccccc2)c1 (stereo partly drawn)	0	22	23	5	1	-1
O=C(N/N=C/c1coc2ccccc2c1=O)c1cccc([N+](=O)[O-])c1	-9	-1	-9	-5	nt	4
CCOC(=O)C1=C(c2ccccc2)NC(=S)NC1c1cccc([N+](=O)[O-])c1 (stereo not drawn)	3	-15	nt	14*	4	0
CCC1=NN(C(=O)c2ccc(Cl)cc2)C(O)(c2ccc(C)cc2)C1 (stereo not drawn)	5	-2	99*	-3	32	29
Cc1cccc(NC(=S)N/N=C/c2c[nH]c3ccccc23)c1	19	8	79*	33*	44	4
CCSc1nnc(NC(=O)c2ccc3ccccc3n2)s1	3	82*	20	-1	-25	-6
COc1ccc(OC)c(NC(=O)C2CCN(C(=O)C3CC(=O)N(c4ccc(C)cc4)C3)CC2)c1 (stereo not drawn)	-2	1	-3	-2	5	0
COc1ccc(OCC(=O)c2c[nH]c3ccccc23)cc1	-3	-6	-18	14*	-65	3
COc1cccc(CN2C(=NC(=O)C3CC3)SC3CS(=O)(=O)CC32)c1 (stereo not drawn)	-4	-11	-6	1	15	-1
CCOC(=O)c1sc(NC(=O)CCN2CC(C)OC(C)C2)c(C(=O)OCC)c1C (stereo not drawn)	-4	26	-12	nt	-22	nt
CCC1CCCCN1C(=O)c1cc(S(=O)(=O)N2CCOCC2)ccc1C (stereo not drawn)	0	nt	1	2	24	0
Cc1ccccc1OCC(=O)OC(C)C(=O)NC1CCCC1 (stereo not drawn)	1	nt	-8	2	14	1
Cc1ccc(NC(=O)c2cc3ccccc3o2)cc1Cl	2	-4	17	35*	-94	1
COC(=O)c1ccc(NC(=O)CSc2ccccc2)cc1	-6	-3	-22	-10	-34	4
N=C1C(c2ccccc2)=C(O)CN1CCO	-4	2	-4	3	11	0
O=C(CCN1C(=O)/C(=C/c2ccc(F)cc2)SC1=S)Nc1cc([N+](=O)[O-])ccc1O	3	28	25	18*	-38	12
CCn1c(=O)c(C(=O)NNC(=O)c2ccccc2Cl)c(O)c2ccccc21	-3	58*	nt	-2	34	3
O=c1[nH]c(=O)n(C2C[C@H](O)[C@@H](CO)O2)cc1C(F)(F)F (stereo partly drawn)	7	nt	76*	-1	31	0
CC(O)[C@H]1CC[C@H]2[C@@H]3CC[C@H]4C[C@H](O)CC[C@]4(C)[C@H]3[C@H](O)C[C@]12C (stereo partly drawn)	1	nt	8	-1	4	1
